Experimental data from PubChem BioAssay AID651742 (Broad Institute, 2012).
Screen size: about 5,600 compounds; about 780 (14%) were called active. Not shown: some 3% with an inconclusive outcome. Not all results are given here. Unmarked numbers belong to inactive results.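 Rule for the calls: active = mean signal decrease across replicates above about 35% based on untreated-well scatter, with enough replicates individually passing (limit read from the data); inconclusive = no rule stated though some were filed; inactive = the rest.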

Test: NIH3T3 cell viability loss – cherry-pick, single point, cytotoxicity control for T. cruzi proliferation inhibitor project, confirmation (AID 651742);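 note: 0% = median of neutral control wells and 100% = median of positive control wells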
Settings: NIH/3T3 viability, CellTiter-Glo ATP luminescence, 90 h; at 8.35 µM; active compounds read high
Compound `CC(C)CC#Cc1ccc2c(c1)O[C@H](CN(C)Cc1ccccc1F)[C@@H](C)CN([C@@H](C)CO)S2(=O)=O` has a cytotoxicity (signal decrease) of -3.93%. `OC[C@@H]1[C@H](c2ccc(C#CC3(O)CCCC3)cc2)[C@H]2CN(Cc3cncnc3)CCCCN12` gave a cytotoxicity (signal decrease) of 13.7%. `OC[C@H]1[C@H](c2ccc(-c3cccc(F)c3)cc2)[C@@H]2CN(Cc3cncnc3)CCCCN12` showed a cytotoxicity (signal decrease) of 13.1%. Work on `O=C(C1CCCC1)N1CCCCN2[C@@H](CO)[C@H](c3ccc(-c4cccc(F)c4)cc3)[C@@H]2C1` yielded a cytotoxicity (signal decrease) of 25.5%. For `C[C@@H]1CN([C@@H](C)CO)S(=O)(=O)c2ccc(-c3ccncc3)cc2O[C@@H]1CN(C)C(=O)Nc1ccc(F)cc1`, the cytotoxicity (signal decrease) was -4.35%. In the case of `C[C@H](CO)N1C[C@H](C)[C@H](CN(C)C(=O)Nc2ccc3c(c2)OCO3)Oc2ncc(C#Cc3cccc(F)c3)cc2C1=O`, the cytotoxicity (signal decrease) is reported as 66.2% (active). `C[C@@H]1CN([C@H](C)CO)S(=O)(=O)c2ccc(C#C[C@@H](C)O)cc2O[C@@H]1CN(C)Cc1ccc(-c2ccccc2)cc1` gave a cytotoxicity (signal decrease) of 14.4%. `C[C@H]1CN([C@@H](C)CO)C(=O)Cc2cc(NC(=O)Cc3cn(C)c4ccccc34)ccc2O[C@@H]1CN(C)Cc1ccc(C(F)(F)F)cc1` gave a cytotoxicity (signal decrease) of 7.48%. With `O=C(Cc1ccccc1)N1CC[C@H]2[C@H](CO)Nc3ccc(-c4ccccc4F)cc3[C@H]21` the cytotoxicity (signal decrease) was -5.9%. Compound `COc1ccc(NC(=O)Nc2ccc3c(c2)C(=O)N([C@H](C)CO)C[C@H](C)[C@H](CN(C)S(=O)(=O)c2ccc(Cl)cc2)OCCCC[C@H](C)O3)cc1` has a cytotoxicity (signal decrease) of -12.7%. For `COc1ccc(-c2ccc3c(c2)[C@@H]2[C@@H](CCN2C(=O)Cc2ccccn2)[C@H](CO)N3C)cc1`, the cytotoxicity (signal decrease) was 3.57%. In the case of `C[C@@H]1CN([C@H](C)CO)S(=O)(=O)c2ccc(C#CCC3CCCC3)cc2O[C@H]1CN(C)C(=O)CC1CC1`, the cytotoxicity (signal decrease) is reported as -5.41%. Work on `C[C@@H]1CN([C@H](C)CO)C(=O)c2cc(NS(=O)(=O)c3ccc(Cl)cc3)ccc2O[C@@H](C)CCCCO[C@H]1CN(C)Cc1ccccc1` yielded a cytotoxicity (signal decrease) of 1.2%. Work on `C[C@H](CO)N1C[C@H](C)[C@@H](CN(C)C(=O)C2CCCCC2)Oc2cc(-c3ccccc3)ccc2S1(=O)=O` yielded a cytotoxicity (signal decrease) of 26.2%. With `C[C@H](CO)N1C[C@H](C)[C@@H](CN(C)Cc2ccc(C(=O)Nc3ccccc3N)cc2)Oc2c(NC(=O)c3ccc(-c4nccs4)cc3)cccc2C1=O` the cytotoxicity (signal decrease) was -13.6%. In the case of `C[C@@H]1CN([C@@H](C)CO)S(=O)(=O)c2ccc(C#CCN(C)C)cc2O[C@H]1CN(C)C(=O)C1CC1`, the cytotoxicity (signal decrease) is reported as 19.8%.
